The results in this text go back to PubChem BioAssay (NCATS).

Several values for one entry are separate records, joined by “and”; a condition that tells them apart may be missing. Identical values can stand only once. Inconclusive results are not listed. Activity calls are given as the source filed them. Calls follow the shape of the dose curve; as a rule, active = well fitted inhibition curve with a large enough effect in the signal ratio, with a control signal flat (not every such curve was filed as active); inconclusive = small, poorly fitted or top-dose-only effect, or effect the other way, or a change in a side signal; inactive = flat fitted curve, though single readings scatter; the % refers to the signal ratio.
% is scaled to controls: 0 for no effect and ±100 for the full control effect.

Chain of Thyroid hormone receptor beta (Homo sapiens) (P10828 whole entry, looked up): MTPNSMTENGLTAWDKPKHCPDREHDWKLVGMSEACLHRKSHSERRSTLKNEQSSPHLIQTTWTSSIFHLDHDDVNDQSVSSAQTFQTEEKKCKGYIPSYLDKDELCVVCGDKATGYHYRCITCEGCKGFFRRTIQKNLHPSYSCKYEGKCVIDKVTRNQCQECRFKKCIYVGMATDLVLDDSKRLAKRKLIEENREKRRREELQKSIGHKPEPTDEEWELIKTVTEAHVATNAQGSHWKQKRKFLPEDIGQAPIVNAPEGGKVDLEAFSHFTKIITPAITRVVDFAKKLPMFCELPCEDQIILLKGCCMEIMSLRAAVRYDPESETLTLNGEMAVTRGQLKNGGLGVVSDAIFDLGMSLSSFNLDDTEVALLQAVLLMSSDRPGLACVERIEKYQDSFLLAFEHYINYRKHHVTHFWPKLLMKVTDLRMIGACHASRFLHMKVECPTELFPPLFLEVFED

This assay has as its target Thyroid hormone receptor beta (Homo sapiens) (UniProt P10828). Briefly: qHTS assay for small molecule antagonists of thyroid hormone receptor beta signaling (AID 588547).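 Also: cells stimulated with 0.4 nM T3 agonist during compound exposure; series mostly up to about 77 µM.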 Conditions: TR-UAS-bla HEK293, beta-lactamase ratio, antagonist mode, 18 h. The text has this: NIH Chemical Genomics Center [NCGC] U.S. Environmental Protection Agency [EPA] National Institutes of Environmental Health Sciences [NIEHS] National Toxicology Program [NTP] NCGC Assay Overview Thyroid hormone receptor (TR) belongs to nuclear hormone receptor superfamily. There are two subtypes for TR: TR-alpha and TR-beta. TR-beta plays a major role in regulating plasma cholesterol levels and it mediates the biological activities of thyroid hormone. Screening environmental chemicals on TR-beta signaling will provide important information for the mechanism of compound action.
NCGC Assay Protocol Summary Using a beta-lactamase reporter-gene under control of the TR response element, a cell-based assay [GeneBLAzer TR-UAS-bla-GripTite assay developed by Invitrogen] was used to measure TR-beta signaling in antagonist mode. TR-UAS-bla-GripTite HEK 293 cells were used with assay medium containing 2% charcoal/dextran FBS, 0.1 mM NEAA and 1 mM sodium pyruvate. The assay was performed in clear bottom black Greiner 1536-well plates. Library compounds were measured for their ability to inhibit the reporter gene activity. Compounds were screened in a titration series in 1536-well format. The fluorescence intensity (405 nm excitation, 460/530 nm emission) was measured using an EnVision plate reader. […] Concentration-response titration points for each compound were fitted to the Hill equation yielding concentrations of half-maximal inhibition (IC50) and maximal response (efficacy) values. qHTS protocol for TR-beta beta-lactamase assay in antagonist mode [Step] [Parameter] [Value] [Description] 1. Reagent; 5 uL; 2500 cells/well 2. Incubation; 37 C for 4 hrs 3. Compounds; 23 nL; 0.59 nM to 92 uM 4. Controls (DMSO); 23 nL 5. Agonist (Stimulator); 1uL; T3 at 0.4nM (final) concentrations 6. Incubation; 37 C for 18 hrs 7. Detection reagent; 1 uL of CCF4-dye 8. Incubation; RT for 2 hrs 9. Detection; Fluorescence; Envision plate reader
(In general: In qHTS, concentration-response curves come from the screen itself.)
Consider `Cc1ccc(O)cc1`, for which the activity change % (negative = inhibition) is -4.08% (inactive). For the molecule `C1=CC2C3C=CC(C3)C2C1` (centres undefined), the activity change % (negative = inhibition) is 2.01% (inactive). Take `CC(=O)OC/C=C(C)/C=C/C=C(C)/C=C/C1=C(C)CCCC1(C)C`: the activity change % (negative = inhibition) is 1.82% (inactive). On to `O=C(Oc1ccccc1)c1ccccc1O`, for which the activity change % (negative = inhibition) is -5.55% (inactive) and -2.84% (inactive). Turning to `O=C(Oc1ccccc1)c1cccc(C(=O)Oc2ccccc2)c1`, the activity change % (negative = inhibition) is 0.996% (inactive). With `CCCCC(CC)COC(=O)c1ccccc1C(=O)O` (centres undefined), the activity change % (negative = inhibition) was -5.5% (inactive) and 6.91% (inactive). For the molecule `CN1C(=O)c2ccccc2C1=O`, the activity change % (negative = inhibition) is -4.79% (inactive). In the case of `OCCOCCN1CCN(C(c2ccccc2)c2ccc(Cl)cc2)CC1` (centres undefined), the activity change % (negative = inhibition) was -10.5% (inactive). Take `Nc1cccc2c(N)cccc12`: the activity change % (negative = inhibition) was 0% (inactive) and 7.22% (inactive).

Turning to `OCc1c[nH]c2ccccc12`, the activity change % (negative = inhibition) was 13% (inactive). For `COc1cc(C=O)ccc1O`, the activity change % (negative = inhibition) is 9.41% (inactive) and -10.4% (inactive). For the molecule `O=C(NO)c1ccccc1`, the activity change % (negative = inhibition) is -5.82% (inactive). Regarding `CC(C)C(C)(C)C(C)(C)C(C)(C)S`, the activity change % (negative = inhibition) was 1.2% (inactive) and -6.79% (inactive). Turning to `Cc1cc(C(C)(C)C)c(O)c(C(C)(C)C)c1`, the activity change % (negative = inhibition) was -7.42% (inactive).

Consider `COC(=O)c1c(Cl)c(Cl)c(C(=O)OC)c(Cl)c1Cl`, for which the activity change % (negative = inhibition) was 3.31% (inactive).

For the molecule `CCCCCCCCCCCC[N+](C)(C)Cc1ccccc1`, the activity change % (negative = inhibition) is -19.6% (inactive). Consider `CC(C)(C)c1ccc(O)c(O)c1`, for which the activity change % (negative = inhibition) is -12.4% (inactive) and -14.4% (inactive). To `CCCC(=O)c1cc(O)c(O)cc1O` belongs -21% (inactive).

In the case of `Brc1ccccc1-c1ccccc1`, the activity change % (negative = inhibition) is -16.6% (inactive).
